# Data published in PubChem BioAssay.
# For part of these data: Potency and affinity values are given separately. Active and inactive are the calls of the source.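 How the source made its calls, unless noted: active means fluorescence ratio normalized to control raised more than 50% in primary screen plus both repeat runs; inactive means the rest.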
# Experiments:
# [1] = tested on: TRPC4 beta (transient receptor potential cation channel C4), mouse; assay: activators of mouse TRPC4 channel, confirmation, cell-based, Fluo4 calcium, HEK293 TRPC4beta/mu-opioid, duplicates, 10 µM (AID 2426); details: Fluo4 calcium fluorescence, at 10 µM; active compounds read high;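 on activation: percent rise of integrated ratio over buffer wells lacking compound which define 0%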
# [2] = tested on: transient receptor potential cation channel C4 beta (TRPC4), mouse; assay: activators of mouse TRPC4 channel, confirmation, cell-based, second round, Fluo4, HEK293 TRPC4beta/mu-opioid, 1 µM (AID 2461;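 active means primary screen active and over 50% activation in each of two duplicate runs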;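 on activation: 0% = wells without test compound as baseline of integrated fluorescence ratio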); details: Fluo4 calcium fluorescence, at 1 µM; active compounds read high
# [3] = tested on: TRPC4 (transient receptor potential cation channel C4 beta), mouse; assay: positive allosteric modulators of mouse TRPC4, confirmation, cell-based, second round, Fluo-4, HEK293 TRPC4beta/mu-opioid, 1 µM (AID 2554;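 active means primary screen hit whose fluorescence ratio, in both repeats, exceeds the weak agonist control mean by 3 SD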); details: DAMGO EC20, Fluo-4 calcium flux, at 1 µM; active compounds read high
# [4] = tested on: TRPC4 beta (transient receptor potential cation channel C4), mouse; assay: positive allosteric modulators of mouse TRPC4, confirmation, cell-based, Fluo-4, HEK293 TRPC4beta/mu-opioid (AID 2555;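 active means primary screen hit whose calcium fluorescence ratio, in both repeats, exceeds the weak agonist control mean by 3 SD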); details: DAMGO EC20, Fluo-4 calcium flux, at 10 µM; active compounds read high
# [5] = molecular target: Short transient receptor potential channel 4 (Mus musculus) (UniProt Q9QUQ5); assay: inhibitors of mouse TRPC4 channel, confirmation, cell-based, Fluo4, HEK293 TRPC4beta/mu-opioid (AID 2636;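 active means calcium signal cut by more than 3 SD below the full-agonist control yet still positive, in both repeats and the earlier primary screen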); details: DAMGO, Fluo4 calcium flux, at 10 µM; active compounds read high
# [6] = molecular target: Short transient receptor potential channel 4 (Mus musculus) (UniProt Q9QUQ5); assay: inhibitors of mouse TRPC4 channel, confirmation, cell-based, second round, Fluo4, HEK293 TRPC4beta/mu-opioid, 1 µM (AID 2637;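 active means calcium signal ratio cut to more than 3 SD under the fully stimulated control mean yet still positive, in both repeats and the primary screen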;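 on inhibition: percent of integrated ratio relative to wells lacking test compound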); details: Fluo4 calcium flux, DAMGO, at 1 µM; active compounds read high
# [7] = molecular target: Short transient receptor potential channel 4 (Mus musculus) (UniProt Q9QUQ5); assay: TRPC4 positive allosteric modulators, dose response, cell-based, HEK293 TRPC4/mu-opioid, Fluo-4 calcium, EC20 DAMGO (AID 434941;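 active means earlier screen potentiator hit that boosts the TRPC4 ion channel at some dose, with a dose response; inactive means no potentiation, no dose response, or not a prior hit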;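 further: calcium entry triggered by an EC20 dose of DAMGO at the co-expressed mu-opioid receptor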); details: HEK293 TRPC4/mu-opioid cells, Fluo-4 calcium fluorescence; series mostly up to 20 µM
# [8] = molecular target: Short transient receptor potential channel 6 (Mus musculus) (UniProt Q61143); assay: inhibition of mouse TRPC6 channel, confirmation, selectivity assay for TRPC4 inhibitor project, cell-based, HEK293, membrane potential dye, duplicate (AID 434948;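 active means active in primary screen and both duplicates, each dropping signal beyond three positive-control SD with fluorescence still positive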); details: HEK293 TRPC6, membrane potential dye fluorescence, at 10 µM, stimulated with maximal-effect acetylcholine; active compounds read high
# [9] = molecular target: Short transient receptor potential channel 6 (Mus musculus) (UniProt Q61143); assay: activation of mouse TRPC6 channel, confirmation, selectivity assay for TRPC4 activator project, cell-based, HEK293, membrane potential dye, duplicate (AID 434950;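 active means membrane potential signal rise above negative control mean plus 3 SD in both duplicates, also active in the earlier TRPC4 screen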;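 on activation: 0% = buffer only wells and 100% = acetylcholine maximal-effect wells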); details: HEK293 TRPC6, membrane potential fluorescence, at 10 µM; active compounds read high
# [10] = molecular target: Short transient receptor potential channel 6 (Mus musculus) (UniProt Q61143); assay: TRPC6 potentiation by TRPC4 potentiator hits, confirmation, selectivity assay for TRPC4 potentiator project, HEK293 cells, membrane potential dye, duplicate (AID 434952;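 active means compound raising the membrane signal above positive-control mean plus 3 SD in both repeats, and a primary screen hit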); details: HEK293 TRPC6, membrane potential dye fluorescence, at 10 µM, maximal acetylcholine added after compound; active compounds read high
# [11] = molecular target: Short transient receptor potential channel 4 (Mus musculus) (UniProt Q9QUQ5); assay: calcium flux activators in TRPC4/5HT1a cells, counter-screen for TRPC4 activator project, cell-based, second counter screen, HEK293 TRPC4/5HT1a, Fluo-4 (AID 434977;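 active means calcium signal rise above buffer-control mean plus 5 SD in both duplicates, and also a hit in the primary screen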;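 on activation: plate controls were assay buffer for no effect and maximal serotonin response for full effect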); details: Fluo-4 calcium flux, at 10 µM; active compounds read high
# [12] = calcium flux inhibitors in TRPC4/5HT1a cells, confirmation, counter-screen for TRPC4 inhibitor project, cell-based, second counter screen, HEK293 TRPC4/5HT1a, Fluo-4 (AID 434978;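 active means primary screen active whose calcium signal fell more than 3 SD beyond the full-serotonin control mean in both duplicate plates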;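 on outcome: serotonin given first at submaximal then at maximal dose after compound preincubation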); details: Fluo-4 calcium flux, at 10 µM, serotonin added to trigger calcium flux; active compounds read high
# [13] = tested on: TRPC4 (mouse), co-expressed with 5HT1a in HEK293; assay: calcium flux potentiators in TRPC4/5HT1a cells, confirmation, counter-screen for TRPC4 potentiator project, cell-based, second counter screen, HEK293 TRPC4/5HT1a, Fluo-4 (AID 434979;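 active means signal rise over 3 SD above mean of control wells given weak agonist, in both repeats and first screen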); details: Fluo-4 calcium flux, at 10 µM, serotonin added at its EC20 dose; active compounds read high
# [14] = calcium flux activation in mu-opioid HEK293 cells, confirmation, counter-screen for TRPC4 activator project, cell-based, HEK293 mu-opioid receptor line (AID 449723;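 active means hit in primary screen, with calcium signal over 5 SD above buffer well mean in both duplicates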;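 further: counter screen cells carry the mu-opioid receptor alone and lack TRPC4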); details: Fluo-4 calcium fluorescence, at 10 µM; active compounds read high
# [15] = calcium flux enhancement in mu-opioid HEK293 cells, confirmation, counter-screen for TRPC4 allosteric potentiator project, cell-based, HEK293 mu-opioid receptor line (AID 449724;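 active means calcium signal rise more than 3 SD above the low-dose agonist control mean, in both duplicate plates and the primary screen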); details: Fluo-4 calcium flux, at 10 µM, compound added before EC20 DAMGO stimulus; active compounds read high
# [16] = molecular target: Short transient receptor potential channel 4 (Mus musculus) (UniProt Q9QUQ5); assay: mouse TRPC4 channel inhibitors, dose response, cell-based, HEK293 TRPC4/mu-opioid, Fluo-4 calcium (AID 434942;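 active means primary screen inhibitor hit that blocks the TRPC4 channel at some tested dose, yielding a dose curve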); details: HEK293 TRPC4/mu-opioid cells, DAMGO-evoked Fluo-4 calcium ratio; series mostly up to 20 µM
# [17] = thallium flux activation in parental CHO cells, counter-screen for KCNQ1 potentiator project (AID 493006;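 active means duplicate-averaged activation above buffer control mean plus 5 SD of those controls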;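 on activation: fluorescence ratio of max minus min over baseline after K+ and Tl+ depolarization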); details: parental CHO-K1 cells, FluxOR thallium flux, at 10 µM; active compounds read high
# [18] = molecular target: Potassium voltage-gated channel subfamily KQT member 1 (Homo sapiens) (UniProt P51787); assay: KCNQ1 potassium channel potentiators, confirmation, FluxOR thallium flux, CHO cells, duplicates (AID 493007;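 active means potentiation averaged over duplicate wells exceeding buffer-only control mean by more than 3 SD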;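 on outcome: cells depolarized by a potassium plus thallium sulfate stimulus after compound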;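 on potentiation: 0% = buffer-only wells and 100% = R-L3 activator control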); details: KCNQ1 cell line, FluxOR thallium flux fluorescence, at 10 µM; active compounds read high, % of reference activator effect, buffer zero
# [19] = molecular target: Potassium voltage-gated channel subfamily KQT member 2 (Rattus norvegicus) (UniProt O88943); assay: rat KCNQ2 channel potentiation, selectivity assay for KCNQ1 potentiator project, KCNQ2-CHO-K1 cells (AID 493009;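 active means mean duplicate potentiation above the buffer control mean plus 5 SD of buffer wells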;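 further: assay conditions were tuned for KCNQ1 rather than KCNQ2 modulators; signal is max minus min fluorescence divided by baseline after thallium stimulus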); details: FluxOR thallium flux fluorescence, at 10 µM; active compounds read high, scaled: buffer 0, activator control 100
# [20] = molecular target: Potassium voltage-gated channel subfamily KQT member 1 (Homo sapiens) (UniProt P51787); assay: KCNQ1 channel current potentiators, confirmation, orthogonal assay for KCNQ1 potentiator project, IonWorks patch clamp, KCNQ1-CHO cells (AID 493184;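 active means current rise at least 3 SD above the untreated control mean in each of two repeat wells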;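 on current potentiation: percent change of the same well's current before compound addition so 0% = no change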); details: automated patch clamp current, at 10 µM; active compounds read high
# Sequence of Potassium voltage-gated channel subfamily KQT member 2 (Rattus norvegicus) (O88943 whole entry, looked up): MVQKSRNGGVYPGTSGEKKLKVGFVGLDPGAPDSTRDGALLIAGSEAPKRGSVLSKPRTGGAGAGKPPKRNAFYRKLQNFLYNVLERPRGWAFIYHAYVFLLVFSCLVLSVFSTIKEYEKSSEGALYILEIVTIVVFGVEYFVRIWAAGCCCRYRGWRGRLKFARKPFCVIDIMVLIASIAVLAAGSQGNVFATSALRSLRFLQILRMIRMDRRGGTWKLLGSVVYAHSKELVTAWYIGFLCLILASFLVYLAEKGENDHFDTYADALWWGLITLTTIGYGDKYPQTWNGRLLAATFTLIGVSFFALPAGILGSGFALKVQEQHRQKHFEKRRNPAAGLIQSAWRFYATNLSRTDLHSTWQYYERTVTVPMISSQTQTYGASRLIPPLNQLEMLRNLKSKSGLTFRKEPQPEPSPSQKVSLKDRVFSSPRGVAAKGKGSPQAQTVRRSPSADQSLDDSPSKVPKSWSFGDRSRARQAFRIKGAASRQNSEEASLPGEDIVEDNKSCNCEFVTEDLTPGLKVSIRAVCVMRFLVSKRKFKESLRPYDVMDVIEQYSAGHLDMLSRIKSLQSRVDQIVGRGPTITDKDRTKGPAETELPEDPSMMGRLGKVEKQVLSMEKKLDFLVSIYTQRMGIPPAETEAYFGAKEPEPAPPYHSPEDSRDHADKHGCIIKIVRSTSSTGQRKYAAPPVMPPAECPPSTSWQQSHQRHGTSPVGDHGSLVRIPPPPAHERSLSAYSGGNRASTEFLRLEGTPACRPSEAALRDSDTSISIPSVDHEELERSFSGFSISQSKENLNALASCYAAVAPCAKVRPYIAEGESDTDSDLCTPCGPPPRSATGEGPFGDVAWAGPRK
# Sequence of Short transient receptor potential channel 4 (Mus musculus) (Q9QUQ5 whole entry, looked up): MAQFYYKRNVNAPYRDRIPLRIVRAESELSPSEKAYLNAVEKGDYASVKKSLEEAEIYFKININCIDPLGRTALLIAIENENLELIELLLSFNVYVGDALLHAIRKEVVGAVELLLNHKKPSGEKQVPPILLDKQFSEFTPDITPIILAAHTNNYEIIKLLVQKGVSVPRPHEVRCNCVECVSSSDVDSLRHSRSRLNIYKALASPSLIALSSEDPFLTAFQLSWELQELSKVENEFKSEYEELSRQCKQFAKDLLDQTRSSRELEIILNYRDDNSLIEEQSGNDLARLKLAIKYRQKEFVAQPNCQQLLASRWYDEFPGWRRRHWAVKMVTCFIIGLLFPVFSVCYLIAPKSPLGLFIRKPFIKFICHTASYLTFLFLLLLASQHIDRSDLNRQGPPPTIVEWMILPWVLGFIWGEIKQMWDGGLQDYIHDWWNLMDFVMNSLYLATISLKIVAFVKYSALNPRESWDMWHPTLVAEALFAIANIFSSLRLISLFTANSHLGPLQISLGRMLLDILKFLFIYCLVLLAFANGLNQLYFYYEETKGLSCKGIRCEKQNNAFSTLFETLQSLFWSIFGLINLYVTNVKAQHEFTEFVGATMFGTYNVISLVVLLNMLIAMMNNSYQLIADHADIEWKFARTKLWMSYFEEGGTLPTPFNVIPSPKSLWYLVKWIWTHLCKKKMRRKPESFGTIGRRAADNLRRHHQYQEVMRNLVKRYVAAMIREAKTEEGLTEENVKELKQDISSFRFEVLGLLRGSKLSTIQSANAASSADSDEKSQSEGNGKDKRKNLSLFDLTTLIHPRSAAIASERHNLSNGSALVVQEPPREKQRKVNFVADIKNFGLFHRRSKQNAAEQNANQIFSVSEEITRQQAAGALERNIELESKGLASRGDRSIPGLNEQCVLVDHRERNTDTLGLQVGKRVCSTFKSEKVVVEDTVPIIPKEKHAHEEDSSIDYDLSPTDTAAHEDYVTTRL
# Sequence of Short transient receptor potential channel 6 (Mus musculus) (Q61143 whole entry, looked up): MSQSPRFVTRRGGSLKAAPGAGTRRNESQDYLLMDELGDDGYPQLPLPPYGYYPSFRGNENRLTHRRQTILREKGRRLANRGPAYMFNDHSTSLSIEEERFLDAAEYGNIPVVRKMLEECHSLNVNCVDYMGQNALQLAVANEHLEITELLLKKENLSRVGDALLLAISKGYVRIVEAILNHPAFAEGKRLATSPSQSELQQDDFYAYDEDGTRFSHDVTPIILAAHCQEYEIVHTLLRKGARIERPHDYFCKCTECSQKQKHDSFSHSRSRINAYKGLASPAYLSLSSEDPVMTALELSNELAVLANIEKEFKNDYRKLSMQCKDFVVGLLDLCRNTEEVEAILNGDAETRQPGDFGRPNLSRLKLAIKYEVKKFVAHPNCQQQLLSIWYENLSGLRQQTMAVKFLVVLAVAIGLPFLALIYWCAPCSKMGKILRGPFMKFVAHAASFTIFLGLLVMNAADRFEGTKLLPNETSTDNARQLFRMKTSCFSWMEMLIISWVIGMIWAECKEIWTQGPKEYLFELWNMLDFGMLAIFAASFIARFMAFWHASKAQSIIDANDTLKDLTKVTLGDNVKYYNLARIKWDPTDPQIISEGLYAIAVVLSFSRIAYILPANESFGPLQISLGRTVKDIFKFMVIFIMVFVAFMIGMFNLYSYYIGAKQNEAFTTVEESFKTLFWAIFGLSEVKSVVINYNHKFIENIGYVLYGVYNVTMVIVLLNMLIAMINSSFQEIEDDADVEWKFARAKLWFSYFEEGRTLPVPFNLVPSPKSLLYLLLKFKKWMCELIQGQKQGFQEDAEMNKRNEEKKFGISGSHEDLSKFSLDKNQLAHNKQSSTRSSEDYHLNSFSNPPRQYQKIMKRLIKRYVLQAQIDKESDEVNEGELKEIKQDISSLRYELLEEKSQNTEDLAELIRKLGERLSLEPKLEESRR
# Sequence of Potassium voltage-gated channel subfamily KQT member 1 (Homo sapiens) (P51787 whole entry, looked up): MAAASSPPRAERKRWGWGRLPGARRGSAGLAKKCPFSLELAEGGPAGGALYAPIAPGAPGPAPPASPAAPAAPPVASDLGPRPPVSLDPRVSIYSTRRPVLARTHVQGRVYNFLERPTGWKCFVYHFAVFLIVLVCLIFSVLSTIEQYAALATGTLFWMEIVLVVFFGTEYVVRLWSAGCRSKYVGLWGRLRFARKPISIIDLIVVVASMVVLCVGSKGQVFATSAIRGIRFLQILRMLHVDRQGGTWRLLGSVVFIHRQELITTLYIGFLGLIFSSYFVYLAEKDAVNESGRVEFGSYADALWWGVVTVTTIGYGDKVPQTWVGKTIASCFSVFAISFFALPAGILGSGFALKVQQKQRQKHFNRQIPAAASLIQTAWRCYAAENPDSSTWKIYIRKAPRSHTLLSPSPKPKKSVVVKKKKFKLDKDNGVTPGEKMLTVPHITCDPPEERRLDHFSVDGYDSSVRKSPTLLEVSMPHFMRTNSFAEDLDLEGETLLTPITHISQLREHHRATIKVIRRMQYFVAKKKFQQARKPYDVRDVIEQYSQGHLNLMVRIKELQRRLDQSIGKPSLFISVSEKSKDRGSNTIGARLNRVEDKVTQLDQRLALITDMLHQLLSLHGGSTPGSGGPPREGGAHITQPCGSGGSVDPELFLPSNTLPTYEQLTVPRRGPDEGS
smiles,measurement,setting,value
CCOc1ccccc1N(CC(=O)N1CCOCC1)S(=O)(=O)c1ccccc1,activation,[1],155% (active)
same,outcome,[2],inactive
same,outcome,[3],inactive
same,outcome,[4],inactive
same,outcome,[5],inactive
same,outcome,[6],inactive
same,outcome,[7],inactive
same,outcome,[8],inactive
same,activation,[9],56.5% (active)
same,outcome,[10],inactive
same,activation,[11],94% (active)
same,inhibition,[12],16% (active)
same,outcome,[13],inactive
same,activation,[14],74.4% (active)
same,outcome,[15],inactive
Cc1onc(-c2ccccc2)c1C(=O)NNC(=S)NC(=O)c1ccc(Cl)cc1Cl,activation,[1],274% (active)
same,activation,[2],81% (active)
same,outcome,[3],inactive
same,outcome,[4],inactive
same,outcome,[5],inactive
same,outcome,[6],inactive
same,outcome,[7],inactive
same,outcome,[16],inactive
same,outcome,[8],inactive
same,activation,[9],28% (active)
same,outcome,[10],inactive
same,activation,[11],142% (active)
same,outcome,[12],inactive
same,outcome,[13],inactive
same,activation,[14],96.9% (active)
same,outcome,[15],inactive
same,outcome,[17],inactive
same,potentiation,[18],29.5% (active)
same,outcome,[19],inactive
same,outcome,[20],inactive
O=C1CC(O)(C(F)(F)F)Oc2c1ccc1ccccc21 (stereo unspecified),activation,[1],216% (active)
same,outcome,[2],inactive
same,outcome,[3],inactive
same,outcome,[4],inactive
same,outcome,[5],inactive
same,outcome,[6],inactive
same,outcome,[7],inactive
same,outcome,[16],inactive
same,outcome,[8],inactive
same,outcome,[9],inactive
same,outcome,[10],inactive
same,activation,[11],119% (active)
same,outcome,[12],inactive
same,outcome,[13],inactive
same,activation,[14],102% (active)
same,outcome,[15],inactive
same,activation,[17],222% (active)
same,potentiation,[18],71.5% (active)
same,potentiation,[19],270% (active)
same,outcome,[20],inactive
NC(=Nc1ccccc1)Nc1ccccc1,activation,[1],224% (active)
same,outcome,[2],inactive
same,outcome,[3],inactive
same,outcome,[4],inactive
same,outcome,[5],inactive
same,outcome,[6],inactive
same,outcome,[7],inactive
same,outcome,[16],inactive
same,outcome,[8],inactive
same,activation,[9],51% (active)
same,outcome,[10],inactive
same,activation,[11],94.2% (active)
same,outcome,[12],inactive
same,outcome,[13],inactive
same,activation,[14],64.1% (active)
same,outcome,[15],inactive
same,outcome,[17],inactive
same,outcome,[18],inactive
same,outcome,[19],inactive
same,outcome,[20],inactive
COc1cccc(CC2(CO)CCCN(Cc3ccccc3-c3ccco3)C2)c1 (stereo unspecified),outcome,[1],inactive
same,outcome,[2],inactive
same,outcome,[3],inactive
same,outcome,[4],inactive
same,outcome,[5],inactive
same,inhibition,[6],42% (active)
same,outcome,[7],inactive
same,outcome,[8],inactive
same,activation,[9],47% (active)
same,outcome,[10],inactive
same,outcome,[11],inactive
same,outcome,[12],inactive
same,outcome,[13],inactive
same,outcome,[14],inactive
same,outcome,[15],inactive
Cc1onc(-c2ccccc2)c1C(=O)NNC(=S)NC(=O)c1ccc(F)cc1,activation,[1],201% (active)
same,outcome,[2],inactive
same,outcome,[3],inactive
same,outcome,[4],inactive
same,outcome,[5],inactive
same,outcome,[6],inactive
same,outcome,[7],inactive
same,outcome,[16],inactive
same,outcome,[8],inactive
same,activation,[9],27.5% (active)
same,outcome,[10],inactive
same,activation,[11],110% (active)
same,outcome,[12],inactive
same,outcome,[13],inactive
same,activation,[14],58.7% (active)
same,outcome,[15],inactive
same,outcome,[17],inactive
same,outcome,[18],inactive
same,outcome,[19],inactive
same,current potentiation,[20],16.2% (active)
Cc1ccccc1C(=O)Nc1c(C(=O)N(CCN(C)C)Cc2ccco2)oc2ccccc12,activation,[1],84% (active)
same,outcome,[2],inactive
same,outcome,[3],inactive
same,outcome,[4],inactive
same,outcome,[5],inactive
same,outcome,[6],inactive
same,outcome,[7],inactive
same,outcome,[8],inactive
same,activation,[9],33.5% (active)
same,outcome,[10],inactive
same,outcome,[11],inactive
same,outcome,[12],inactive
same,outcome,[13],inactive
same,outcome,[14],inactive
same,outcome,[15],inactive
CCN1/C(=C\c2ccc3ccccc3[n+]2CC)Sc2cc(C)ccc21,activation,[1],544% (active)
same,activation,[2],147% (active)
same,outcome,[3],inactive
same,potentiation,[4],18% (active)
same,outcome,[5],inactive
same,outcome,[6],inactive
same,outcome,[7],inactive
same,outcome,[16],inactive
same,outcome,[8],inactive
same,outcome,[9],inactive
same,outcome,[10],inactive
same,activation,[11],600% (active)
same,outcome,[12],inactive
same,potentiation,[13],110% (active)
same,activation,[14],672% (active)
same,activation,[15],27400% (active)
CN(C)C(CNC(=O)C1CCN(S(=O)(=O)c2cccc(C(F)(F)F)c2)CC1)c1ccccc1 (stereo unspecified),outcome,[1],inactive
same,outcome,[2],inactive
same,outcome,[3],inactive
same,outcome,[4],inactive
same,outcome,[5],inactive
same,inhibition,[6],85% (active)
same,outcome,[7],inactive
same,outcome,[8],inactive
same,outcome,[9],inactive
same,outcome,[10],inactive
same,outcome,[11],inactive
same,outcome,[12],inactive
same,outcome,[13],inactive
same,outcome,[14],inactive
same,outcome,[15],inactive
COc1cccc(CNCc2ccccn2)c1OC,outcome,[1],inactive
same,activation,[2],56% (active)
same,outcome,[3],inactive
same,outcome,[4],inactive
same,outcome,[5],inactive
same,outcome,[6],inactive
same,outcome,[7],inactive
same,outcome,[8],inactive
same,activation,[9],40% (active)
same,outcome,[10],inactive
same,outcome,[11],inactive
same,outcome,[12],inactive
same,outcome,[13],inactive
same,outcome,[14],inactive
same,outcome,[15],inactive
